Data reported in ChEMBL document CHEMBL1961873, “Compounds: GSK PKIS; Assays: Nanosyn kinase panel” (2012).

Assays:
[1] = target: Sphingosine kinase 1 (Homo sapiens) (UniProt Q9NYA1); conditions: at 1 µM;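 note: mean SPHK1 inhibition value reported from the GSK PKIS kinase panel screen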
[2] = target: T1, Sphingosine kinase 2 (Homo sapiens) (UniProt Q9NRA0); conditions: at 0.1 µM
T1 sequence (whole entry): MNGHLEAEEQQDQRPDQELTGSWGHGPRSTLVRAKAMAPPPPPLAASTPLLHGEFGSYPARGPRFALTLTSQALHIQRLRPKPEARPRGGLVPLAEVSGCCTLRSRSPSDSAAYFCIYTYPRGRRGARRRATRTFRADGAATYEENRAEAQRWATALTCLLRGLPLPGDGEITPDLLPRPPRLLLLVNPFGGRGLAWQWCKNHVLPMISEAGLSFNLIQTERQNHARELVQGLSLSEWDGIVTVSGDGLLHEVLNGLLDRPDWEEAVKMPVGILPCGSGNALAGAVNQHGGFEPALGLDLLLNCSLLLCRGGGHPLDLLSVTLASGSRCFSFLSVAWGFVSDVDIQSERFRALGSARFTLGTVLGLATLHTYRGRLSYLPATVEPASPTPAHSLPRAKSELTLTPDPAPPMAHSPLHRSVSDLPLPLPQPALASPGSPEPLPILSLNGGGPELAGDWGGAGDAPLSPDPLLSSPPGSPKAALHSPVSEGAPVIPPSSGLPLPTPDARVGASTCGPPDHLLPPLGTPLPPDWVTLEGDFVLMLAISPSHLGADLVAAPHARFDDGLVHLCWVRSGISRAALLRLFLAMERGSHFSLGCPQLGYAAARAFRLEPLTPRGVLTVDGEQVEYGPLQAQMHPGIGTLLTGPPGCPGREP

[3] = target: T1, Sphingosine kinase 2 (Homo sapiens); conditions: at 1 µM
[4] = target: Casein kinase II subunit alpha (Homo sapiens) (UniProt P68400); conditions: at 0.1 µM
[5] = target: Casein kinase II subunit alpha (Homo sapiens) (UniProt P68400); conditions: at 1 µM
[6] = target: T2, Inhibitor of nuclear factor kappa-B kinase subunit alpha (Homo sapiens) (UniProt O15111); conditions: at 0.1 µM
T2 sequence (whole entry): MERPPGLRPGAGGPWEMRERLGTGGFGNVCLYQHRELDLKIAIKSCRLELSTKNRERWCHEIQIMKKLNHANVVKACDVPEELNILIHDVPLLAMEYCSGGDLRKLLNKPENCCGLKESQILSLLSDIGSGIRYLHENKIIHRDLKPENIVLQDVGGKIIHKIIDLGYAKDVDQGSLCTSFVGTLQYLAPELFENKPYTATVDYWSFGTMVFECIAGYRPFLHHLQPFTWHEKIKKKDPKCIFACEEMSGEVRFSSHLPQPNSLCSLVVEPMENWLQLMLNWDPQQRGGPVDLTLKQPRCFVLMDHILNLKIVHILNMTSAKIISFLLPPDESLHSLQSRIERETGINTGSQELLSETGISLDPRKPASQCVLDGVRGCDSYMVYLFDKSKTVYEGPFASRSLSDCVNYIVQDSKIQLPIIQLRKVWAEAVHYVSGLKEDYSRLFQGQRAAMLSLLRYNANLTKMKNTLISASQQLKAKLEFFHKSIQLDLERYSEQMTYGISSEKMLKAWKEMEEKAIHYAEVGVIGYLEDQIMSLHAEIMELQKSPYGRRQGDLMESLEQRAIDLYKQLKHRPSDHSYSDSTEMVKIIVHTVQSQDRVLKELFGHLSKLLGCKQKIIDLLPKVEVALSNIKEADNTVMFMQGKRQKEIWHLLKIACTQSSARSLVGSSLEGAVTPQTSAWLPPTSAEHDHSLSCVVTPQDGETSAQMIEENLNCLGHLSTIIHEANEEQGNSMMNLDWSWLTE

[7] = target: T2, Inhibitor of nuclear factor kappa-B kinase subunit alpha (Homo sapiens); conditions: at 1 µM
[8] = target: T3, Inhibitor of nuclear factor kappa-B kinase subunit beta (Homo sapiens) (UniProt O14920); conditions: at 0.1 µM
T3 sequence (whole entry): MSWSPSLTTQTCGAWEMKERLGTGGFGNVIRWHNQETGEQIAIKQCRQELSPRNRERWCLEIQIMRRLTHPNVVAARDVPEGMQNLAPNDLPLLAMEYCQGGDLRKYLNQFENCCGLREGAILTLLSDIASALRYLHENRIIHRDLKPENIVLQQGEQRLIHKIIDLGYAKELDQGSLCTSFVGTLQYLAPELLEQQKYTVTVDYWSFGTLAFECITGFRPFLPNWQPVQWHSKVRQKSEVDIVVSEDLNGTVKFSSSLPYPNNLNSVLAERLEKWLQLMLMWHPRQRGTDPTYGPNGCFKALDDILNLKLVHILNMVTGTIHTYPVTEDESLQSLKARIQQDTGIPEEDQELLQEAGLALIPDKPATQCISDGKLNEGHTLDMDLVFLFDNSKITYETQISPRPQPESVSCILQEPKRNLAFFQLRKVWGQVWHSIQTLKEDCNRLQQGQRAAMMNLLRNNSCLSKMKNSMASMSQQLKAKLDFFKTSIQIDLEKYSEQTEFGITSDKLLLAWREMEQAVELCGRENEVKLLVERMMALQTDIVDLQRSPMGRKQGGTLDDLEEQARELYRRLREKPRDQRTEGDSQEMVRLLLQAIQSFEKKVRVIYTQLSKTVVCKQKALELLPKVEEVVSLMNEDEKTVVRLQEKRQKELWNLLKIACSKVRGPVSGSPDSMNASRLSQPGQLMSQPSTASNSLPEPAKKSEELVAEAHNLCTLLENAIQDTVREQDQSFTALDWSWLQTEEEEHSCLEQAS

[9] = target: T3, Inhibitor of nuclear factor kappa-B kinase subunit beta (Homo sapiens); conditions: at 1 µM
[10] = target: T4, Inhibitor of nuclear factor kappa-B kinase subunit epsilon (Homo sapiens) (UniProt Q14164); conditions: at 0.1 µM
T4 sequence (whole entry): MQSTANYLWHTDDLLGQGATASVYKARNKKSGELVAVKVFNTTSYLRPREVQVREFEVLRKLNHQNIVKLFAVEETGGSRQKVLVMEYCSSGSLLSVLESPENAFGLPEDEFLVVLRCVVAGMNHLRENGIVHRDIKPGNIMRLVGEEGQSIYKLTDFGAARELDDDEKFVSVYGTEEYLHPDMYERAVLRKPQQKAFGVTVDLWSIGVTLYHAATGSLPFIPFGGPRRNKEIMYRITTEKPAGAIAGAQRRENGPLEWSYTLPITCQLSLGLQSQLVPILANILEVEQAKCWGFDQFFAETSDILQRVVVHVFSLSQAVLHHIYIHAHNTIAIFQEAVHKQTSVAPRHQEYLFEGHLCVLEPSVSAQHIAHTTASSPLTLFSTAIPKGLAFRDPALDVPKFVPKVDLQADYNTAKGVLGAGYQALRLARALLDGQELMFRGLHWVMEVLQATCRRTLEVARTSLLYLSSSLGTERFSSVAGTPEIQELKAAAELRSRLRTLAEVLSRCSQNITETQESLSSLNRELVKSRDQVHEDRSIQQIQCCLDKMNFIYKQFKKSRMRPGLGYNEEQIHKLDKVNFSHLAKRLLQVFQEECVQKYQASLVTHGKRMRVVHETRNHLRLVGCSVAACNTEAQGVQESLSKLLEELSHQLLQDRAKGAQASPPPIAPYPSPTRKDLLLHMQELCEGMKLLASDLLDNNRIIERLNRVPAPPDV

[11] = target: T4, Inhibitor of nuclear factor kappa-B kinase subunit epsilon (Homo sapiens); conditions: at 1 µM
[12] = target: T5, Serine/threonine-protein kinase Nek1 (Homo sapiens) (UniProt Q96PY6); conditions: at 0.1 µM
T5 sequence (whole entry): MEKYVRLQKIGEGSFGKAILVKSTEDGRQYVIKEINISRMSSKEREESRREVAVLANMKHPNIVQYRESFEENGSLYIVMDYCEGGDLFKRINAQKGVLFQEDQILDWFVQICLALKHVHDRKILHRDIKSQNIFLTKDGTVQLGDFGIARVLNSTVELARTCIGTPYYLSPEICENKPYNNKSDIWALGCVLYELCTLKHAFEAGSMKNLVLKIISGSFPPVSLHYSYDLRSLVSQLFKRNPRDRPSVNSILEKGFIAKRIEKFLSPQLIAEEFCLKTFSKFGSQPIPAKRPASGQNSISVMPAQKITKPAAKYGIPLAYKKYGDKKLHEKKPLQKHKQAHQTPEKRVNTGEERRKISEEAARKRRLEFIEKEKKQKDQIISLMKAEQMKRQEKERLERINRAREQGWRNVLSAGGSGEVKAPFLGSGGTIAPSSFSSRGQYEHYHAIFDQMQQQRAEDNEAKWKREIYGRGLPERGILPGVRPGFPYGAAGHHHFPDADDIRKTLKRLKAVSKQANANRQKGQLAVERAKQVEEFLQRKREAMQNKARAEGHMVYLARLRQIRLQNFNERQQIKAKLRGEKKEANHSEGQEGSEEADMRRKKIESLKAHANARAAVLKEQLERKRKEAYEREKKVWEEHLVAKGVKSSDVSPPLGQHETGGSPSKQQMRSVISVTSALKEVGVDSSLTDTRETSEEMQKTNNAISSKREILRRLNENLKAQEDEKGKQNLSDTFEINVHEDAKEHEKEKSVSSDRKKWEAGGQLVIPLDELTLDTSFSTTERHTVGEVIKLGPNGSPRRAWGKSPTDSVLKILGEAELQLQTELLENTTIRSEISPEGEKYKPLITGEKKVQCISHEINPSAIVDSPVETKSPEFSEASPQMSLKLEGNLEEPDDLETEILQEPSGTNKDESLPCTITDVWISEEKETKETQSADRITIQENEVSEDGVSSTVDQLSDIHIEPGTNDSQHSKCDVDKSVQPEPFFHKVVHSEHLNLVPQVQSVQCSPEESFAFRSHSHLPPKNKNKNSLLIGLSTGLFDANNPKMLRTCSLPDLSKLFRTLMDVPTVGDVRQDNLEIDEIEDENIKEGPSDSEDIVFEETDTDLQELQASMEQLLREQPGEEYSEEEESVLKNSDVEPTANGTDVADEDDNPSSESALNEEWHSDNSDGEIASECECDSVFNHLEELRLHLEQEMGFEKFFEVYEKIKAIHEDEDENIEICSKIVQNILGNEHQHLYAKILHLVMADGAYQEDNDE

[13] = target: T5, Serine/threonine-protein kinase Nek1 (Homo sapiens); conditions: at 1 µM
[14] = target: T6, Serine/threonine-protein kinase Nek2 (Homo sapiens) (UniProt P51955); conditions: at 0.1 µM
T6 sequence (whole entry): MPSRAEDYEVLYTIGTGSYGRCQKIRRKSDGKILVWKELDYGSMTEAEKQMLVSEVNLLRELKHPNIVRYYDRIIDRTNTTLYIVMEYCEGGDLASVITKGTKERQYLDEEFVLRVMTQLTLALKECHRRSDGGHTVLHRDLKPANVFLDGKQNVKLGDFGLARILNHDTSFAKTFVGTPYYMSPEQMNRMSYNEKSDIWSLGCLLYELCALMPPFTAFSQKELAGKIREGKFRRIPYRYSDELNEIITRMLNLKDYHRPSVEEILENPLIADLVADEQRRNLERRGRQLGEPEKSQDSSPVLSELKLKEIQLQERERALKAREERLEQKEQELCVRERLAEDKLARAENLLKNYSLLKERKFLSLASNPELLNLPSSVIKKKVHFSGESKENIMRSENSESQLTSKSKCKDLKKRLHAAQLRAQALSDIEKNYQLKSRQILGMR

[15] = target: T6, Serine/threonine-protein kinase Nek2 (Homo sapiens); conditions: at 1 µM
[16] = target: Serine/threonine-protein kinase Nek6 (Homo sapiens) (UniProt Q9HC98); conditions: at 0.1 µM
[17] = target: Serine/threonine-protein kinase Nek6 (Homo sapiens) (UniProt Q9HC98); conditions: at 1 µM
[18] = target: Serine/threonine-protein kinase Nek7 (Homo sapiens) (UniProt Q8TDX7); conditions: at 0.1 µM
[19] = target: Serine/threonine-protein kinase Nek7 (Homo sapiens) (UniProt Q8TDX7); conditions: at 1 µM
[20] = target: T7, Serine/threonine-protein kinase Nek9 (Homo sapiens) (UniProt Q8TD19); conditions: at 0.1 µM;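 note: reported value is the mean percent inhibition of NEK9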
T7 sequence (whole entry): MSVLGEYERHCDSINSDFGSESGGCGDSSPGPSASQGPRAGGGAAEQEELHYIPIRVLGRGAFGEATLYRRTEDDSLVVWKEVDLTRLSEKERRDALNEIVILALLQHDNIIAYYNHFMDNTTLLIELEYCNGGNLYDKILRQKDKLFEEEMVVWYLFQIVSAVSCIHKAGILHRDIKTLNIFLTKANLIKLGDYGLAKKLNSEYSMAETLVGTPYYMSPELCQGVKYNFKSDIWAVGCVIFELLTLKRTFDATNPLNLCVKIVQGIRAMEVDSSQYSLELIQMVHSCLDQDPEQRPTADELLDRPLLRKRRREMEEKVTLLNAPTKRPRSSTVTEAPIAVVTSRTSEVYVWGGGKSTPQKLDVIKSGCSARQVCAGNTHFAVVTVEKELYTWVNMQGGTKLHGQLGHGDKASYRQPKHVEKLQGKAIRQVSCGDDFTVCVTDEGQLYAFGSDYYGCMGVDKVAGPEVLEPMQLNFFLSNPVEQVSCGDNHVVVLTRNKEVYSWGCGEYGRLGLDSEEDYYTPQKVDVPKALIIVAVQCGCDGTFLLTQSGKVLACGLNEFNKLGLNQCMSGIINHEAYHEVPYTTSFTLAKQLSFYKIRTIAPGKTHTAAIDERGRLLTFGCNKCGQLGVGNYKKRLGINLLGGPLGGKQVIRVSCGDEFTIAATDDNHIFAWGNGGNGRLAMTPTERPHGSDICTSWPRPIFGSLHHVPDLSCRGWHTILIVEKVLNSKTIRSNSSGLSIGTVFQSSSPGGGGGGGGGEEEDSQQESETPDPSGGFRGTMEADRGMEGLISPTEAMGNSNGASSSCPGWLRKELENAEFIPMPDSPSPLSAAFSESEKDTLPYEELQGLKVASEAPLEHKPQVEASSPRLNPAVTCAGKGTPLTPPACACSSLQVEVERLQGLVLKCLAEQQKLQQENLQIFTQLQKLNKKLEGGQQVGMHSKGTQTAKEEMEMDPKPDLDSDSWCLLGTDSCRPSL

Sequence of Serine/threonine-protein kinase Nek6 (Homo sapiens) (Q9HC98 whole entry): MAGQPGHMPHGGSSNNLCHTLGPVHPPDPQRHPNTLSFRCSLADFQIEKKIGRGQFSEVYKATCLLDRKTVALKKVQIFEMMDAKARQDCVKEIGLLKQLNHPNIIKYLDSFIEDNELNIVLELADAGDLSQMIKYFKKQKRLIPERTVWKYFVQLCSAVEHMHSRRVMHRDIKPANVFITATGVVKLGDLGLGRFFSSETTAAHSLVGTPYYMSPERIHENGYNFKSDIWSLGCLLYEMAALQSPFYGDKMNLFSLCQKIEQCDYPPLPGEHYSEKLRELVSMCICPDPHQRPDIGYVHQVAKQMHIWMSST
Sequence of Casein kinase II subunit alpha (Homo sapiens) (P68400 whole entry, looked up): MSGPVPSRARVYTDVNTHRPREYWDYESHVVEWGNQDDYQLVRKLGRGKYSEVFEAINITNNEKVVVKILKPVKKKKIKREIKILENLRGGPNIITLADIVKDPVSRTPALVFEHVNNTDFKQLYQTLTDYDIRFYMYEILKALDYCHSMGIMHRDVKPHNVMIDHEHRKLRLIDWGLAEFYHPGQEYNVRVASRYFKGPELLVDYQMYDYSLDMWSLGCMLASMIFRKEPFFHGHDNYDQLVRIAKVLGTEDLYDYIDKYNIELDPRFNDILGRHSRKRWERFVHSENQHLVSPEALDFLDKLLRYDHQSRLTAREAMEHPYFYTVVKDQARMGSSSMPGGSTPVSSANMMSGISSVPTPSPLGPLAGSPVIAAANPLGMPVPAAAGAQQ
Sequence of Serine/threonine-protein kinase Nek7 (Homo sapiens) (Q8TDX7 whole entry, looked up): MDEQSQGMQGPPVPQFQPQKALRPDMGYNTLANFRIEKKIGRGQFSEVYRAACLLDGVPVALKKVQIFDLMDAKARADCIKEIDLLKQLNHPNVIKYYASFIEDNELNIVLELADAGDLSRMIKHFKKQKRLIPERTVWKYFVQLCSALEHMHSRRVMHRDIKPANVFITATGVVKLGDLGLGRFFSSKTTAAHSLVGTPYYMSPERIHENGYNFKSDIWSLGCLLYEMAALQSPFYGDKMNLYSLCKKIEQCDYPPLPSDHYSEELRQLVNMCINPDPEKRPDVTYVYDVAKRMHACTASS
Sequence of Sphingosine kinase 1 (Homo sapiens) (Q9NYA1 whole entry): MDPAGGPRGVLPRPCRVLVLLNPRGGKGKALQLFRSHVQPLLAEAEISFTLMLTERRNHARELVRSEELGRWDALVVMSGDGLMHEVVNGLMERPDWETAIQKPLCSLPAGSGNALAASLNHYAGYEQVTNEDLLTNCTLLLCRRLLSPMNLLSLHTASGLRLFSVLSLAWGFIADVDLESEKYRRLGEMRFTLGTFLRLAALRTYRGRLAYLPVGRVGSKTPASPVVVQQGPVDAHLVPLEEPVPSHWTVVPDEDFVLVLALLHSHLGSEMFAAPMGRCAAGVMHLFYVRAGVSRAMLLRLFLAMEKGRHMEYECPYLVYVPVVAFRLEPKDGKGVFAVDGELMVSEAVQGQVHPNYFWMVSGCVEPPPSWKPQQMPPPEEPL

## Nc1ncnc2occ(-c3ccc(NC(=O)Nc4cc(C(F)(F)F)cc(C(F)(F)F)c4)cc3)c12
[1]
  inhibition: -0.76%
[2]
  inhibition: 1.12%
[3]
  inhibition: -0.25%
[4]
  inhibition: 0.36%
[5]
  inhibition: -5.3%
[6]
  inhibition: -5.23%
[7]
  inhibition: -3.15%
[8]
  inhibition: -0.04%
[9]
  inhibition: 1.07%
[10]
  inhibition: -2.4%
[11]
  inhibition: 5.33%
[12]
  inhibition: 1.24%
[13]
  inhibition: 6.51%
[14]
  inhibition: 3.72%
[15]
  inhibition: 15.5%
[16]
  inhibition: -0.98%
[17]
  inhibition: 0.99%
[18]
  inhibition: 2.34%
[19]
  inhibition: 0.46%
[20]
  inhibition: 5.43%
